From PubChem BioAssay
The list is not random: actives were taken first. Their share in the collection is about 4%.
Rv3671c protease = Rv3671c serine protease inhibitors, primary screen, biochemical, fluorescence polarization, M. tuberculosis H37Rv | inhibition, % at 5.96 µM | P9WHR9 | 320,000 tested, 0.048% active; in the data active = inhibition above about 38%;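 also: extracellular domain of Rv3671c used as enzyme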
GDH-TPI counter-1 = GDH-TPI coupling enzyme inhibitors, primary screen, artefact control for M. tuberculosis FBA inhibitor project, biochemical, absorbance, full deck; GDH-TPI coupled enzyme counterscreen, NADH absorbance; inhibition, % at 4.8 µM; 360,000 tested, 1.2% active; AID 588335, 2011; in the data active = inhibition above about 30%
RecA splice inh = Mtb RecA intein splicing inhibitors, primary screen, biochemical, fluorescence, HTS; Protein RecA (Mycobacterium tuberculosis (strain ATCC 25618 / H37Rv)), P9WHJ3; cell-free RecA intein splicing; inhibition, % (concentration not given with the values); 290,000 tested, 0.75% active; AID 2221, 2009; in the data active = inhibition above about 30%; inconclusive = no clear call, values can overlap the other calls
Mtb UGM inh = M. tuberculosis UGM enzyme inhibitors, primary screen, biochemical, fluorescence polarization, single point; purified UGM, fluorescence polarization probe displacement; inhibition, % at 10 µM; 320,000 tested, 0.06% active; UDP-galactopyranose mutase (Mycobacterium tuberculosis (strain ATCC 25618 / H37Rv)), …; in the data active = inhibition above about 10%, passing the limit was not always enough; inconclusive = no clear call, values can overlap the other calls
Mtb FBA inh = Mtb FBA enzyme inhibitors, primary screen, biochemical, fluorescence, strain H37Rv. inhibition, % at 1 µM. AID 588726, 2011. 360,000 tested, 2.3% active. purified M. tuberculosis FBA, fluorescence read-out
Target sequence (P9WQA3 whole entry, looked up): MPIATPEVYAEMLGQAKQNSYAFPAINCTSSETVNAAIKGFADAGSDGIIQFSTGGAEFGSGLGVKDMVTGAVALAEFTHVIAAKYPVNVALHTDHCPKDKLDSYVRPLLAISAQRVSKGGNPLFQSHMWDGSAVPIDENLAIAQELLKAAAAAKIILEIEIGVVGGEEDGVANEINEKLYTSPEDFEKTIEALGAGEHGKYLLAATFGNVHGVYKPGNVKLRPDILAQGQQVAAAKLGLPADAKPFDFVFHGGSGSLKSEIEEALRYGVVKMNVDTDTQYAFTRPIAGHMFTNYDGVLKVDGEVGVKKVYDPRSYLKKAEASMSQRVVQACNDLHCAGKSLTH
Mtb betalactam = beta-lactam sensitization of Mtb H37Rv, H37Rv. M. tuberculosis H37Rv growth with meropenem, percent inhibition. inhibition, % at 25 µM. 330,000 tested, 0.27% active. AID 434955, 2010; call rule not given here;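 also: growth measured after seven days incubation then overnight dye step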
Mtb FBA confirm = M. tuberculosis aldolase blockers, biochemical, fluorescence, strain H37Rv, confirmation | inhibition, % at 1 µM | shares compounds with Mtb FBA inh | purified M. tuberculosis FBA, fluorescence read-out | 5,600 tested, 78% active
GDH-TPI counter-2 = GDH-TPI coupling enzyme inhibitors, artefact control for M. tuberculosis FBA inhibitor project, biochemical, fluorescence, high throughput; shares compounds with Mtb FBA inh; GDH-TPI coupled enzyme counterscreen; inhibition, % at 1 µM; 5,600 tested, 81% active; AID 652141, 2013; in the data active = inhibition above about 10%
Each line names hits and unclear results; the compound was inactive in the other large screens (follow-up assays come after a bar, where shown). Rule as the data show it, unless noted: active = inhibition above about 27%; inactive = the rest.

O=C(Nc1cccc2ccccc12)N1CCN(c2ncccn2)CC1	Mtb FBA inh 50 | Mtb FBA confirm active | GDH-TPI counter-2 active
CCN1CCN(CC(O)COc2ccc3c(C)cc(=O)oc3c2)CC1 (configuration not stated)	Mtb FBA inh 53 | Mtb FBA confirm active | GDH-TPI counter-2 active
Nc1ccc2c(S(=O)(=O)O)cccc2c1S(=O)(=O)O	Mtb FBA inh 53 (no result: Rv3671c protease, RecA splice inh, Mtb UGM inh, Mtb betalactam) | Mtb FBA confirm 76 | GDH-TPI counter-2 81
COc1ccc(NC(=O)C(c2ccccc2)N(C)C(=O)c2cnccn2)cc1 (configuration not stated)	none
Cc1oc(-c2ccccc2)nc1C(=O)N1CCN(c2ccc(F)cc2)CC1	none
CCCCCCCCCCOC(=O)Cn1c(COc2ccc(Cl)cc2)[n+](C)c2ccccc21	none
Cc1ccc2nc(-c3cccc(S(=O)(=O)N4CCCC4)c3)cn2c1	none
Cc1cc(N2CCC(N(C)C3CCCC3)CC2)nc2cc(O)ccc12	Mtb FBA inh 28 | Mtb FBA confirm 91 | GDH-TPI counter-2 73
CCCOc1ccc(-c2nnc(-c3ccco3)o2)cc1	Mtb FBA inh 60.1 | Mtb FBA confirm 50.4 | GDH-TPI counter-2 36.2
O=C(Nc1ccccc1SCC1CSc2nc3ccccc3c(=O)n21)c1cccc(Cl)c1 (configuration not stated)	Mtb FBA inh 59.3 | Mtb FBA confirm 84.6 | GDH-TPI counter-2 78.7
N#Cc1cnn2c3c(cnc12)C(=O)N1CCc2ccccc2C1C3 (configuration not stated)	Mtb FBA inh 27.3 | Mtb FBA confirm 87.1 | GDH-TPI counter-2 63.7
O=C(COc1ccc2ccc(=O)oc2c1)NCCN1CCOCC1	Mtb FBA inh 27 (no result: Rv3671c protease, RecA splice inh, Mtb UGM inh, Mtb betalactam) | Mtb FBA confirm 123 | GDH-TPI counter-2 95
Clc1ccccc1C1=CC(c2ccco2)n2ncnc2N1 (configuration not stated)	Mtb FBA inh 35.2 | Mtb FBA confirm 156.4 | GDH-TPI counter-2 126.3
O=C1NC(c2ccc(Br)cc2)Nc2ccccc21 (configuration not stated)	Mtb FBA inh 42 | Mtb FBA confirm 102 | GDH-TPI counter-2 95
O=C(NCCc1ccc(Cl)cc1)C(=O)Nc1cc2c3c(c1)CC(=O)N3CCC2	none
COC(=O)C1=CNC=C(C(=O)OC)C1c1cccc2ccccc12	none
O=[N+]([O-])c1cccc(-c2nnc(-c3ccc4c(c3)OCO4)o2)c1	none
CC1=C(C#N)C(NC(=O)C(C)(C)C)(C(F)(F)F)C(=O)N1 (configuration not stated)	none
Cc1cccc(-c2nnc(NC(=O)c3cccs3)s2)c1	none
CC(=O)N1CCc2cc(S(=O)(=O)C(C)CC(=O)Nc3ccc(OC(F)(F)F)cc3)ccc21 (configuration not stated)	none
O=c1[nH]c(=O)n(Cc2ccccc2)c2nc(-c3ccc(C(F)(F)F)cc3)n(CCO)c12	Mtb FBA inh 68.5 | Mtb FBA confirm 134.3 | GDH-TPI counter-2 114.7
COc1ccc(-c2csc(N3CCC(c4ccccc4)C3)n2)cc1 (configuration not stated)	Mtb FBA inh 45 | Mtb FBA confirm 133 | GDH-TPI counter-2 91
O=C(Nc1ccc(Cl)cc1)C1CCCCN1S(=O)(=O)c1ccccc1 (configuration not stated)	none (no result: RecA splice inh)
O=C(Nc1ccccc1)c1ccc(-c2ccccc2)s1	none
O=C(O)CNC(=O)c1ccc(NS(=O)(=O)c2ccc3ccccc3c2)cc1	none
